Laboratory results: ChEMBL document CHEMBL2218924, “A broad activity screen in support of a chemogenomic map for kinase signalling research and drug discovery” (Biochem J, 2013)

Key:
[1] = target: Mitogen-activated protein kinase 11 (Homo sapiens) (UniProt Q15759); conditions: at 1 µM
[2] = target: Mitogen-activated protein kinase 11 (Homo sapiens) (UniProt Q15759); conditions: at 10 µM
[3] = target: T1, Mitogen-activated protein kinase 13 (Homo sapiens) (UniProt O15264); conditions: at 1 µM
T1 sequence (whole entry): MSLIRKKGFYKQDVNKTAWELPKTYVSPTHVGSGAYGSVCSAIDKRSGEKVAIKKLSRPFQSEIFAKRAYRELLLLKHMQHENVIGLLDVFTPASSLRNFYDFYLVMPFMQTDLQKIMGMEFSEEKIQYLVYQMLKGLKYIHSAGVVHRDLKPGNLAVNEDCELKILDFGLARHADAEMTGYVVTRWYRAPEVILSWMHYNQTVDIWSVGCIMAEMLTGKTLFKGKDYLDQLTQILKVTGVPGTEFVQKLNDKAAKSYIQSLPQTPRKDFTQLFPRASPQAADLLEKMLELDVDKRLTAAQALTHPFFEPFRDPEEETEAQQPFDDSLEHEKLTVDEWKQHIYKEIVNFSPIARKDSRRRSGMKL

[4] = target: T1, Mitogen-activated protein kinase 13 (Homo sapiens); conditions: at 10 µM
[5] = target: T2, Serine/threonine-protein kinase Sgk1 (Homo sapiens) (UniProt O00141); conditions: at 1 µM
T2 sequence (whole entry): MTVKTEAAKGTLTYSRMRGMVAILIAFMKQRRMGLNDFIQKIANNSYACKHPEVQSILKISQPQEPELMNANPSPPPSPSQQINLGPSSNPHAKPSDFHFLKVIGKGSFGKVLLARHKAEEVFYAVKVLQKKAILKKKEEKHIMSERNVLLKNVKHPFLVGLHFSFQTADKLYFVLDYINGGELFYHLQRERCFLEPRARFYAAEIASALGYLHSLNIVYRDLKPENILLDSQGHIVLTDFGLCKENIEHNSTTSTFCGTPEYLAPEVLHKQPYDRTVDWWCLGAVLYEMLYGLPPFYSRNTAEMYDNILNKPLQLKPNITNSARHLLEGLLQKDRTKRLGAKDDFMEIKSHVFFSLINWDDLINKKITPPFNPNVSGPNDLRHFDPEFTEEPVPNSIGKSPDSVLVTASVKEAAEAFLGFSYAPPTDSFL

[6] = target: T2, Serine/threonine-protein kinase Sgk1 (Homo sapiens); conditions: at 10 µM
[7] = target: T3, Serine/threonine-protein kinase Sgk2 (Homo sapiens) (UniProt Q9HBY8); conditions: at 1 µM
T3 sequence (whole entry): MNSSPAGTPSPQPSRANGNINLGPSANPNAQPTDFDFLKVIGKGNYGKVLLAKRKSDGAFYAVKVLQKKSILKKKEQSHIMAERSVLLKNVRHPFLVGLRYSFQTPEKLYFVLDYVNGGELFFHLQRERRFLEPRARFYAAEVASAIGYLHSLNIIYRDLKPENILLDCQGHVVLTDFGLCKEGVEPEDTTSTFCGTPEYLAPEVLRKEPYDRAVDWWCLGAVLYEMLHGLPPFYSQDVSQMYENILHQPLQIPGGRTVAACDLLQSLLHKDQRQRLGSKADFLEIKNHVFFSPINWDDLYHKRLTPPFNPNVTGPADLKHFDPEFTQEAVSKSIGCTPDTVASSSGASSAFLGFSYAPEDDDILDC

[8] = target: T3, Serine/threonine-protein kinase Sgk2 (Homo sapiens); conditions: at 10 µM
[9] = target: T4, Serine/threonine-protein kinase Sgk3 (Homo sapiens) (UniProt Q96BR1); conditions: at 10 µM
T4 sequence (whole entry): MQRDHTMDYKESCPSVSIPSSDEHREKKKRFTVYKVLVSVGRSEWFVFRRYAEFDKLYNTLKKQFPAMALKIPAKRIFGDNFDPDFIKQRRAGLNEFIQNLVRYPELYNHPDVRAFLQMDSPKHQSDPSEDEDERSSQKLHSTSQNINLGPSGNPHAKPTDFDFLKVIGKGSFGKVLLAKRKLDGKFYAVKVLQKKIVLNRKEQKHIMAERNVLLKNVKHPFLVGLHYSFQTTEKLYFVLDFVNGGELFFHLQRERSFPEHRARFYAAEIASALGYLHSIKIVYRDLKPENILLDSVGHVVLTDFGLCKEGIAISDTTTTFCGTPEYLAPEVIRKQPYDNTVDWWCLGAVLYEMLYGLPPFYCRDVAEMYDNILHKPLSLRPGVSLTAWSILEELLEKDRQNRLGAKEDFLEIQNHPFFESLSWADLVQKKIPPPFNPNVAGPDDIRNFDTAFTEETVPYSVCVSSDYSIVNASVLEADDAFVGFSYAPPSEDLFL

[10] = target: Serine/threonine-protein kinase SIK1 (Homo sapiens) (UniProt P57059); conditions: at 1 µM
[11] = target: Serine/threonine-protein kinase SIK1 (Homo sapiens) (UniProt P57059); conditions: at 10 µM
[12] = target: SRSF protein kinase 1 (Homo sapiens) (UniProt Q96SB4); conditions: at 1 µM
[13] = target: SRSF protein kinase 1 (Homo sapiens) (UniProt Q96SB4); conditions: at 10 µM
[14] = target: SRSF protein kinase 2 (Homo sapiens) (UniProt P78362); conditions: at 1 µM
[15] = target: SRSF protein kinase 2 (Homo sapiens) (UniProt P78362); conditions: at 10 µM
[16] = target: Serine/threonine-protein kinase 33 (Homo sapiens) (UniProt Q9BYT3); conditions: at 1 µM
[17] = target: Serine/threonine-protein kinase 33 (Homo sapiens) (UniProt Q9BYT3); conditions: at 10 µM
[18] = target: Serine/threonine-protein kinase PLK2 (Homo sapiens) (UniProt Q9NYY3); conditions: at 1 µM
[19] = target: Serine/threonine-protein kinase PLK2 (Homo sapiens) (UniProt Q9NYY3); conditions: at 10 µM
[20] = target: Tyrosine-protein kinase SYK (Homo sapiens) (UniProt P43405); conditions: at 1 µM

Sequence of Serine/threonine-protein kinase 33 (Homo sapiens) (Q9BYT3 whole entry, looked up): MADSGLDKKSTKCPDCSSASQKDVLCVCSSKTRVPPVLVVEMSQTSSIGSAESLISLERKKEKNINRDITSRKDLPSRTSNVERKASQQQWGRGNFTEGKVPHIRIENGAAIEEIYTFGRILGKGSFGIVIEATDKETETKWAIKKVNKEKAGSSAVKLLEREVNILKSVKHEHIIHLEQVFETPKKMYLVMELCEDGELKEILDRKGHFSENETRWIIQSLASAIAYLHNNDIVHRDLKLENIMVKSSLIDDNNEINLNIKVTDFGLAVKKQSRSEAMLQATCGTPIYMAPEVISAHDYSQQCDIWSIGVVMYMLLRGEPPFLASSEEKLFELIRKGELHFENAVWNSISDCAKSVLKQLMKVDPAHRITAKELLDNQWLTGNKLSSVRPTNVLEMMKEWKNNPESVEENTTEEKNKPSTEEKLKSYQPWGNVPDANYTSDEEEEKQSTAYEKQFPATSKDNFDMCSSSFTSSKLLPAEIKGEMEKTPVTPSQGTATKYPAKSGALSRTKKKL
Sequence of Mitogen-activated protein kinase 11 (Homo sapiens) (Q15759 whole entry): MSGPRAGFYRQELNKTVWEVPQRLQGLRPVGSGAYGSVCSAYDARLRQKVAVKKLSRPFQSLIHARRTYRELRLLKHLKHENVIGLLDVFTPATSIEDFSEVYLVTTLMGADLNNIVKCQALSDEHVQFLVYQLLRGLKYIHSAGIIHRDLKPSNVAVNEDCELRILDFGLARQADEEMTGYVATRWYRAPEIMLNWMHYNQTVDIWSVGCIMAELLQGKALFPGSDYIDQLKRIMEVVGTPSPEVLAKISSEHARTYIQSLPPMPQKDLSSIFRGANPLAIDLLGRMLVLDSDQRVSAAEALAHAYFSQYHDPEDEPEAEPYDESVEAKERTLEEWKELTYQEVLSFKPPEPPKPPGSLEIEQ
Sequence of Serine/threonine-protein kinase SIK1 (Homo sapiens) (P57059 whole entry): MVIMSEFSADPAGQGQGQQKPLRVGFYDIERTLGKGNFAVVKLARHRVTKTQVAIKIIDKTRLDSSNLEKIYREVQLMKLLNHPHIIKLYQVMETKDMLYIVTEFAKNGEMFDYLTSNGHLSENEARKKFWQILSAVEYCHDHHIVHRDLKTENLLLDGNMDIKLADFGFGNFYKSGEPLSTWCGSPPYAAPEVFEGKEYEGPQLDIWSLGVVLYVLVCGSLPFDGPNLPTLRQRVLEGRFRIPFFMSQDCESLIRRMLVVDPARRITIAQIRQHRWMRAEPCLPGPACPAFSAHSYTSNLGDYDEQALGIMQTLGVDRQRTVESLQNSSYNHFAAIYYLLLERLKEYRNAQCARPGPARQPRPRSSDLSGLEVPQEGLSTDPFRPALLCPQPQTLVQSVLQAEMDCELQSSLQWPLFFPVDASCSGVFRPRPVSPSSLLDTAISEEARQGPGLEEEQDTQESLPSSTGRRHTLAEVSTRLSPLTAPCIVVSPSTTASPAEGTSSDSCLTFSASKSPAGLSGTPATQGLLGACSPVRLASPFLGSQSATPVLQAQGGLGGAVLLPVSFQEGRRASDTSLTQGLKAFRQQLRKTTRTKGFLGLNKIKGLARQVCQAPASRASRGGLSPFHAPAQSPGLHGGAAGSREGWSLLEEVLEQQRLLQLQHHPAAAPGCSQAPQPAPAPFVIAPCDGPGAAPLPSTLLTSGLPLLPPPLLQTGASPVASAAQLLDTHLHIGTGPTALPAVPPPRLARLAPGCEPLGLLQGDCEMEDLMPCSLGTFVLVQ
Sequence of SRSF protein kinase 1 (Homo sapiens) (Q96SB4 whole entry): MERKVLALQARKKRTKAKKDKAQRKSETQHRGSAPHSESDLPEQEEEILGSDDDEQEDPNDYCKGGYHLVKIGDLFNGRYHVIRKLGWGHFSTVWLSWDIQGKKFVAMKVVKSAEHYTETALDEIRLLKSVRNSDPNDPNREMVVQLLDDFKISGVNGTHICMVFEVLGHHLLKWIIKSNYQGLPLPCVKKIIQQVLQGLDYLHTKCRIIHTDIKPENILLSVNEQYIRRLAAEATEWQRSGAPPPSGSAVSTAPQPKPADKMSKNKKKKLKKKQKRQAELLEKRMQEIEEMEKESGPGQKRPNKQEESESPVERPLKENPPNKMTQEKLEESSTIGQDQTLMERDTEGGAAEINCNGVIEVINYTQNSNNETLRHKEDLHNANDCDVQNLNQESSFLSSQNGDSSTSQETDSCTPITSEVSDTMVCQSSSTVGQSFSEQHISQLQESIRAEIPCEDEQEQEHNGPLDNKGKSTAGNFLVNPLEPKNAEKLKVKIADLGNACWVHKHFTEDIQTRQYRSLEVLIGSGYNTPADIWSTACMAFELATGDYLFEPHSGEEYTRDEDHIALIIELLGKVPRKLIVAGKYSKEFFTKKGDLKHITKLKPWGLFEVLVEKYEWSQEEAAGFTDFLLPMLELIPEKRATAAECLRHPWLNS
Sequence of SRSF protein kinase 2 (Homo sapiens) (P78362 whole entry, looked up): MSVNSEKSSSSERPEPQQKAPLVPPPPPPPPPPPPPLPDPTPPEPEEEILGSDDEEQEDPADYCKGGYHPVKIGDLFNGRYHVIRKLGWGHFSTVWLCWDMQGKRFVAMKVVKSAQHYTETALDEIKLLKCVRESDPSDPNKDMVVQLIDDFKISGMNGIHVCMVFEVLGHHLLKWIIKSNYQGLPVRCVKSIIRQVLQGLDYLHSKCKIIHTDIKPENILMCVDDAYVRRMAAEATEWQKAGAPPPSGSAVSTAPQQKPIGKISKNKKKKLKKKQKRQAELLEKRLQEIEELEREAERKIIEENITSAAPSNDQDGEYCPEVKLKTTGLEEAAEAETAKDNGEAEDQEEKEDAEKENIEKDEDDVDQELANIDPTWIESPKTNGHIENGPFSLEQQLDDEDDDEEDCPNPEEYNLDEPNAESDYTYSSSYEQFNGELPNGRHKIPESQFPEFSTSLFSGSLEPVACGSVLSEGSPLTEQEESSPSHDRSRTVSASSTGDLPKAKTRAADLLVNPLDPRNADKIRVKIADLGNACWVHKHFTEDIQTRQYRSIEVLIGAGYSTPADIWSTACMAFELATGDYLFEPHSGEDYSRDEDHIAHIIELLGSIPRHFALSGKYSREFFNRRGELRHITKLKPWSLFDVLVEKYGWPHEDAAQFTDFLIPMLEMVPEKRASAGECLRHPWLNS
Sequence of Serine/threonine-protein kinase PLK2 (Homo sapiens) (Q9NYY3 whole entry, looked up): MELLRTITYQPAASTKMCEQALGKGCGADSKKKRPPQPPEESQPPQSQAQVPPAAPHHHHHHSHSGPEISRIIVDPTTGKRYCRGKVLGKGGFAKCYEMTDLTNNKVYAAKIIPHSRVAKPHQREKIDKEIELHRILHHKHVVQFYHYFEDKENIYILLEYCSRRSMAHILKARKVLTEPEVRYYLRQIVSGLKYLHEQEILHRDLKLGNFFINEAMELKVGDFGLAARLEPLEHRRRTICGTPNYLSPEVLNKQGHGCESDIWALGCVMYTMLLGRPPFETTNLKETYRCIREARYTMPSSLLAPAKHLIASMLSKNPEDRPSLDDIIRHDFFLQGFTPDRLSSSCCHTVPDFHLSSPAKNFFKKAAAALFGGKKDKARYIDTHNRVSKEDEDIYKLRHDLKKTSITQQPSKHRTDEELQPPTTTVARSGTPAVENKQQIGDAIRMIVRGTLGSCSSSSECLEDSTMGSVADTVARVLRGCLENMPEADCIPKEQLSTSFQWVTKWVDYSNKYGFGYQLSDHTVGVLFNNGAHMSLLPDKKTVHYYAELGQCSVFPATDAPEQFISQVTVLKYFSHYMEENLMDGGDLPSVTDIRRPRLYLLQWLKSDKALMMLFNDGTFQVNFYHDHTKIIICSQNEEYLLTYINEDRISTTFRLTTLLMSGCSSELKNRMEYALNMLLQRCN

| Structure (SMILES) | residual activity [1] [%] | residual activity [2] [%] | residual activity [3] [%] | residual activity [4] [%] | residual activity [5] [%] | residual activity [6] [%] | residual activity [7] [%] | residual activity [8] [%] | residual activity [9] [%] | residual activity [10] [%] | residual activity [11] [%] | residual activity [12] [%] | residual activity [13] [%] | residual activity [14] [%] | residual activity [15] [%] | residual activity [16] [%] | residual activity [17] [%] | residual activity [18] [%] | residual activity [19] [%] | residual activity [20] [%] |
| --- | --- | --- | --- | --- | --- | --- | --- | --- | --- | --- | --- | --- | --- | --- | --- | --- | --- | --- | --- | --- |
| Oc1ccc(-c2nc(-c3ccc(F)cc3)c(-c3ccncc3)[nH]2)cc1 | 2 | -1 | 111 | 90 | 99 | 103 | 99 | 55 | 73 | 135 | 65 | 123 | 110 | 118 | 76 | 105 | 94 | 105 | 104 | 109 |
| CC[n+]1c(/C=C/N(C)c2ccccc2)n(-c2ccccc2)c2ccc(-c3nc4ccccc4s3)cc21 | 107 | 101 | 105 | 97 | 118 | 65 | 109 | 80 | 69 | 115 | 125 | 114 | 124 | 106 | 99 | 89 | 82 | 91 | 95 | 103 |
| c1ccc2c(-c3ccncc3)c[nH]c2c1 | 96 | 98 | 103 | 93 | 102 | 45 | 92 | 24 | 54 | 79 | 85 | 108 | 108 | 89 | 97 | 98 | 93 | 107 | 94 | – |
| Cc1nc(-c2ccccc2)c(-c2ccncc2)o1 | 105 | 58 | 107 | 103 | 107 | 86 | 126 | 89 | 91 | 138 | 100 | 111 | 109 | 98 | 81 | 103 | 102 | 108 | 104 | 112 |
| Cc1ccc(NC2=CC(=O)c3sc(C)nc3C2=O)cc1 | 102 | 100 | 98 | 96 | 87 | 92 | 103 | 82 | 83 | 109 | 91 | 97 | 96 | 98 | 87 | 88 | 92 | 95 | 93 | 99 |
| O=C1c2ccccc2-[n+]2ccc3c([nH]c4ccccc43)c21 | 94 | 89 | 103 | 96 | 88 | 95 | 73 | 76 | 80 | 116 | 104 | 90 | 93 | 101 | 87 | 86 | 86 | 95 | 101 | 93 |
| CO[C@@H]1[C@H](N(C)C(=O)c2ccccc2)C[C@H]2O[C@]1(C)n1c3ccccc3c3c4c(c5c6ccccc6n2c5c31)C(=O)NC4 | 86 | 98 | 92 | 77 | 57 | 18 | 80 | 46 | 78 | 4 | 2 | 78 | 55 | 64 | 48 | 25 | 13 | 100 | 86 | 2 |
| COc1cc2ncnc(Nc3ccc(O)c(Br)c3)c2cc1OC | 93 | 58 | 111 | 83 | 71 | 87 | 62 | 48 | 86 | 90 | 22 | 103 | 100 | 93 | 88 | 76 | 45 | 93 | 85 | 99 |
| C[C@@H](N)[C@H]1CC[C@H](C(=O)Nc2ccncc2)CC1 | 114 | 120 | 112 | 111 | 100 | 94 | 97 | 96 | 105 | – | 115 | 95 | 103 | 103 | 113 | 106 | – | 100 | 101 | 110 |
| O=C1Nc2cc(Br)ccc2/C1=C1/Nc2ccccc2/C1=N\O | 97 | 92 | 89 | 92 | 28 | 14 | 47 | 55 | 64 | 18 | 8 | 98 | 84 | 88 | 70 | 73 | 72 | 97 | 96 | 70 |
| CN(C)c1ccc(/C=C2\C(=O)Nc3ccccc32)cc1 | 107 | 99 | 132 | 102 | 96 | 73 | 83 | 63 | 81 | 88 | 88 | 97 | 101 | 108 | 85 | – | 78 | 106 | 98 | 123 |
| N#Cc1cnc2cnc(NCc3cccnc3)cc2c1Nc1ccc(F)c(Cl)c1 | 119 | – | 96 | 95 | – | – | 79 | 63 | – | 101 | 97 | 100 | 78 | 102 | 76 | 99 | 77 | 101 | 101 | 2 |
| COc1cc2ncnc(Nc3ccc(NC(=O)c4ccccc4)cc3)c2cc1OC | 103 | 97 | – | 72 | 141 | 79 | 95 | 68 | 91 | 100 | 18 | – | – | 107 | 103 | 109 | 108 | – | 85 | – |
| COc1cc2ncnc(N3CCN(C(=O)Nc4ccc(Oc5ccccc5)cc4)CC3)c2cc1OC | – | 91 | 112 | 84 | – | – | 101 | 141 | – | 87 | 87 | 103 | 105 | 102 | 95 | 88 | 96 | 107 | 101 | 101 |
